Assay in all cases: yeast three-hybrid, YBZ-1, SC-Leu-His + 0.5 mM 3-AT, 4 days
Conditions in all cases: tags: N-Gal4 AD-HA kept; label: inside an RPR1-promoter hybrid RNA with tandem MS2 sites; ssRNA

Test [1] addresses PUM1 PUF domain R8-PHR (Homo sapiens, UniProt Q14671 828-1176, N1122P;Y1123H;Q1126R). Put shortly: (§1)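 Each repeat of the Pumilio-1 PUF domain was randomized at its three base-contacting residues, and these libraries were co-expressed from a centromeric plasmid with matching RNA elements in strain YBZ-1. After four days on SC-Leu (input) or SC-Leu-His + 0.5 mM 3-AT (selection), the repeat regions were PCR-amplified and Illumina-sequenced. The interaction score compares variant frequency between input and selection as a log change, computed in log2 with a pseudocount of 1 for absent variants.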

For test [2], the target named is PUM1 PUF domain R4-NPN (Homo sapiens, UniProt Q14671 828-1176, H972P;Q975N). Put shortly: as §1
Test [3] concerns the target PUM1 PUF domain R3-MCV (Homo sapiens, UniProt Q14671 828-1176, C935M;R936C;Q939V). Put shortly:
as §1

Test [4] concerns the target PUM1 PUF domain R3-SKL (Homo sapiens, UniProt Q14671 828-1176, C935S;R936K;Q939L). Put shortly:
as §1

The target of test [5] is PUM1 PUF domain R3-VRK (Homo sapiens, UniProt Q14671 828-1176, C935V;Q939K). In a few lines: as §1
The target of test [6] is PUM1 PUF domain R3-GPY (Homo sapiens, UniProt Q14671 828-1176, C935G;R936P;Q939Y). In a few lines:
as §1

The target of test [7] is PUM1 PUF domain R5-GNN (Homo sapiens, UniProt Q14671 828-1176, C1007G;R1008N;Q1011N). In a few lines:
as §1

The target of test [8] is PUM1 PUF domain R7-MSR (Homo sapiens, UniProt Q14671 828-1176, S1079M;N1080S;E1083R). Put shortly:
as §1

Test [9] has as its target PUM1 PUF domain R7-RIR (Homo sapiens, UniProt Q14671 828-1176, S1079R;N1080I;E1083R). Put shortly:
as §1

Test [10] has as its target PUM1 PUF domain R5-KAM (Homo sapiens, UniProt Q14671 828-1176, C1007K;R1008A;Q1011M). Put shortly: as §1

Regarding “GGCUAGAACUAGUGGAUCCCCCGGCGCCCGGCGGCUCGAGCCCGGGUAAGCGUAAAUAGUCUGCAUGCCGCCGGGCGCCAUGCCUGCAGGUCGACUCUAGAAAACAUG”, in [1], the binding signal was 4.58 log2 enrichment (interaction score).
As for “GGCUAGAACUAGUGGAUCCCCCGGCGCCCGGCGGCUCGAGCCCGGGUAAGUGUAUAUAGUCUGCAUGCCGCCGGGCGCCAUGCCUGCAGGUCGACUCUAGAAAACAUG”, in [2], the binding signal is 3.56 log2 enrichment (interaction score).
As for “GGCUAGAACUAGUGGAUCCCCCGGCGCCCGGCGGCUCGAGCCCGGGUAAGUGUAAGUAGUCUGCAUGCCGCCGGGCGCCAUGCCUGCAGGUCGACUCUAGAAAACAUG”, the binding signal in test [3] was 2.64 log2 enrichment (interaction score).
Turning to “GGCUAGAACUAGUGGAUCCCCCGGCGCCCGGCGGCUCGAGCCCGGGUAAGUGUAAUUAGUCUGCAUGCCGCCGGGCGCCAUGCCUGCAGGUCGACUCUAGAAAACAUG”, the values for the binding signal in [4], in test [5] and in test [3] were 2.84 log2 enrichment (interaction score), 3.28 log2 enrichment (interaction score) and 1.41 log2 enrichment (interaction score), respectively.
As to “GGCUAGAACUAGUGGAUCCCCCGGCGCCCGGCGGCUCGAGCCCGGGUAAGUGUAAAUAGUCUGCAUGCCGCCGGGCGCCAUGCCUGCAGGUCGACUCUAGAAAACAUG”, the binding signal in test [1] is 4.34 log2 enrichment (interaction score); in test [6], 6.77 log2 enrichment (interaction score).
Take “GGCUAGAACUAGUGGAUCCCCCGGCGCCCGGCGGCUCGAGCCCGGGUAAGUGUUAAUAGUCUGCAUGCCGCCGGGCGCCAUGCCUGCAGGUCGACUCUAGAAAACAUG”: the binding signal in [7] was 3.44 log2 enrichment (interaction score).
Take “GGCUAGAACUAGUGGAUCCCCCGGCGCCCGGCGGCUCGAGCCCGGGUAAGUUUAAAUAGUCUGCAUGCCGCCGGGCGCCAUGCCUGCAGGUCGACUCUAGAAAACAUG”: the results for the binding signal in test [8] and in test [9] were 3.5 log2 enrichment (interaction score) and 3.4 log2 enrichment (interaction score), respectively.
With “GGCUAGAACUAGUGGAUCCCCCGGCGCCCGGCGGCUCGAGCCCGGGUAAGUGUCAAUAGUCUGCAUGCCGCCGGGCGCCAUGCCUGCAGGUCGACUCUAGAAAACAUG”, the binding signal in test [10] was 3.82 log2 enrichment (interaction score).
